Screening results (PubChem)
A selection: hits, their analogues and other compounds. The true share with any hit is near 7.1%.
MCF10A rerep – A quantitative high throughput screen for small molecules that induce DNA re-replication in MCF 10a normal breast cells; Potency, µM (doses to about 46.1 µM), inactives show at the highest dose activity, positive = re-replication, hits mostly activators; MCF 10A DNA re-replication, Hoechst nuclear intensity, 48 h; 350,000 compounds, 2.9% hits; note: % of control where 0% means no effect; nearly all actives have a fitted effect of over 50% in size
p53 reactivator – qHTS assay for re-activators of p53 using a Luc reporter; H1299 p53-A138V BP100-luciferase reporter, luminescence, 24 h; Potency, µM (highest dose often 92.2 µM), inactives show at the top dose activity change, positive = activation, actives largely listed as activators; 320,000 compounds, 0.063% hits; note: % of control where 0% means no effect; nearly all actives have a fitted effect of over 45% in size
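H1299 (p53-null), stable ts p53-A138V + BP100-Luc; 1000 cells/well, Opti-MEM/10% FBS; cpd 4 pt, 1:5; 24 h, 37 deg C, 5% CO2; detection reagent 10 min RT; luminescence.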
AT treatment – qHTS Assay for Identifying a Potential Treatment of Ataxia-Telangiectasia; F2112 A-T fibroblasts, KAP-1 phosphorylation AlphaLISA; neocarzinostatin DNA damage 30 min before lysis; Potency, µM (titrated, usually from 57.5 µM), inactives show top-dose activation, actives largely listed as activators; 320,000 compounds, 0.19% hits; note: % of control where 0% means no effect; nearly all actives have a fitted effect of over 45% in size
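ATM-like activity read as KAP-1 phosphorylation via AlphaLISA donor/acceptor antibody pairs after lysis and 6 hr at 25C. Cells were ATM-null patient fibroblasts (F2112, hTERT), dosed 60 min, then exposed to the DSB inducer NCS for 30 min.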
ELG1 genotoxic – qHTS screen for small molecules that induce genotoxicity in human embryonic kidney (HEK293T) cells expressing luciferase-tagged ELG1 | HEK293T ELG1-luciferase reporter, luminescence, 16 h | Potency, µM (highest dose often 46 µM), inactives show top-dose activity change, positive = activation, actives largely listed as activators | 330,000 compounds, 1.3% hits; note: % of control where 0% means no effect; nearly all actives have a fitted effect of over 60% in size
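Step 1: seed 2,000 HEK293T ELG1-luciferase cells per well. Step 2: add compound or DMSO, incubate 16 hr at 37 °C. Step 3: ONE-Glo, 30 min at room temperature, read luminescence.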
ELG1 DNA repair – qHTS screen for small molecules that inhibit ELG1-dependent DNA repair in human embryonic kidney (HEK293T) cells expressing luciferase-tagged ELG1. Potency, µM (highest dose often 46.1 µM), without a hit: top-dose activity change, negative = inhibition, usual class: inhibitors. AID 504467, 2011. HEK293T ELG1-luciferase reporter, luminescence, 16 h; DNA damage induced by 5-fluorouridine. 330,000 compounds, 2.3% hits; note: % is set by controls: 0 for no effect and ±100 for the full control effect; nearly all actives have a fitted effect of over 55% in size
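DMSO vehicle served as the neutral condition. Each well held 2,000 cells given 5-fluorouridine plus compound; after 16 hr at 37 °C/5% CO2, ONE-Glo was added and luciferase measured 30 min later.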
SW480 rerep – A quantitative high throughput screen for small molecules that induce DNA re-replication in SW480 colon adenocarcinoma cells; SW480 DNA re-replication, Hoechst DNA content imaging, 48 h; Potency, µM (top dose mostly 46.1 µM), for the others: at the highest dose re-replication activation, usual class: activators; 340,000 compounds, 1.8% hits; AID 624297, 2012; note: % of control where 0% means no effect; nearly all actives have a fitted effect of over 55% in size
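250 cells/well; 23 nL cpd via pin tool; 48 hr, 37 C, 5% CO2; Hoechst 40 min; imager read of total nuclear intensity, ex 405/em 500-530 nm.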
An asterisk follows results filed as active; u = inconclusive; x = no result given; [ ] = dose if it differs, or a comment. Calls come from the whole dose curve; as a rule, active = well fitted curve in the direction sought with a large enough effect; inconclusive = small, poorly fitted or top-dose-only effect, or another doubt; inactive = no such curve, though single readings can be large; an effect the other way counts as inactive or inconclusive. Potency is the fitted concentration of half-maximal effect.

SMILES	MCF10A rerep	p53 reactivator	AT treatment	ELG1 genotoxic	ELG1 DNA repair	SW480 rerep
COc1cc(-c2noc(CCCC(=O)Nc3cccnc3)n2)cc(OC)c1OC	3%	3%	1%	1%	-17%	3%
Cc1ccc(S(=O)(=O)N2CCN(C(=O)c3cccs3)CC2)c(C)c1	3%	3%	2%	-10%	u	4.1µM*
S=C(NCc1ccncc1)Nc1cccc(Cl)c1	-1%	3%	3%	-6%	2%	-5%
Oc1ccc(C[C@H]2CNC(=S)N2CC2CCCN2C[C@H](Cc2ccccc2)N2C[C@H](Cc3ccc(O)cc3)N(CCc3ccccc3)C2=S)cc1 (some centres not stated)	-63%	x	x	x	x	-1%
O=C(NC(=S)Nc1ccccc1N1CCN(C(=O)c2ccccc2)CC1)c1cccs1	2%	-1%	-5%	9%	u	-2%
COc1ccc(C(=O)N/N=C(\Cc2ncc[nH]2)c2ccccc2)cc1	u	u	-1%	14%	5%	9.2µM*
COc1ccc(Cn2cc(C(=O)c3ccccc3)c(=O)c3cc(OC)ccc32)cc1	0%	-7%	-2%	0%	u	-8%
O=C(O)c1ccc(NC(=O)c2ccccc2NC(=O)c2cccc(Br)c2)cc1	13%	x	6%	5%	10%	-3%
CCOc1ccc2ccccc2c1C1NC(=O)N(C)C(C)=C1C(=O)OCCOC (configuration not stated)	-5%	-3%	-2%	1%	3%	-3%
Oc1c(Cl)cc(Cl)cc1CNc1ccc(Br)cn1	11µM*	u	15%	u	u	2%
O=S(=O)(c1ccc2c(c1)CCC2)N1CCNCC1	11%	0%	0%	0%	2%	-3%
O=C(CCN1C(=O)[C@@H]2Cc3ccccc3CN2C1=O)Nc1cccc(F)c1	-17%	-5%	15%	0%	0%	-17%
COc1cc(-c2cc(C(=O)NCc3ccc(S(N)(=O)=O)cc3)c3ccccc3n2)cc(OC)c1OC	11%	-7%	9%	-20%	13µM*	14%
CC(C)CCN(C(=S)Nc1cccc(F)c1)C(C)c1cccs1 (configuration not stated)	16µM*	-3%	1%	-11%	u	-4%
CC#CC(=O)N1CCC(C(=O)Nc2ccc(Oc3ccccc3)nc2)CC1	-1%	13%	6%	u	u	21%
COc1ccc(CCNCc2ccc(-c3ccccc3)cc2)cc1OC	23µM*	x	x	x	x	u
CC(=O)c1ccc(N(CC(=O)NCc2ccc3c(c2)OCO3)C(=O)c2csnn2)cc1	-4%	18%	1%	6%	21%	-7%
CCc1ccc(NC(=O)NC2CCCCCCC2)cc1	3%	u	20%	u	u	7%
Cc1ccc(SCc2cc(=O)[nH]c(/N=C(\N)Nc3cccc4ccccc34)n2)cc1	u	-24%	-3%	0%	7%	-3%
CC(Sc1nc2ccccc2c(=O)n1CC1CCCO1)C(=O)N(C)c1ccccc1 (configuration not stated)	8%	-2%	-3%	-7%	u	-1%
COc1ccc(OCc2cc(C(=O)N3CCCC(O)C3)no2)c2ccccc12 (configuration not stated)	u	15%	7%	u	u	-1%
CCOC(=O)c1c(C)[nH]c(C(=O)OCC(=O)Nc2cc(Cl)ccc2OC)c1C	9%	10%	16%	2%	-5%	u
CCCCn1c(-c2ccc(Cl)c(Cl)c2)nc2cc3[nH]c(=O)c(C(C)C)nc3cc21	15µM*	7%	-7%	5%	-2%	19%
CCOC(=O)c1[nH]c2ccc(F)cc2c1NC(=O)C(C)N1CCc2cc(OC)c(OC)cc2C1 (configuration not stated)	7.3µM*	7%	0%	-25%	4.1µM*	16µM*
